In PubChem BioAssay AID1210 (NMMLSC, 2008):

Each compound was assayed against Estrogen receptor beta (Homo sapiens) (UniProt Q92731) (assay: ERbeta ligand binders by competition, primary screen, cell-based, Cos7 ERbeta-GFP, flow cytometry (AID 1210;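 note: 0% = DMSO vehicle wells and 100% = complete loss of labeled estradiol signal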)). Conditions: fluorescent estrogen binding, at 10 µM, active compounds read high;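 active = blocks over 70% of labeled estradiol binding at 10 µM, or over a set limit at 100 nM; inactive = the rest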.
Estrogen receptor beta (Homo sapiens), sequence (Q92731 whole entry, looked up): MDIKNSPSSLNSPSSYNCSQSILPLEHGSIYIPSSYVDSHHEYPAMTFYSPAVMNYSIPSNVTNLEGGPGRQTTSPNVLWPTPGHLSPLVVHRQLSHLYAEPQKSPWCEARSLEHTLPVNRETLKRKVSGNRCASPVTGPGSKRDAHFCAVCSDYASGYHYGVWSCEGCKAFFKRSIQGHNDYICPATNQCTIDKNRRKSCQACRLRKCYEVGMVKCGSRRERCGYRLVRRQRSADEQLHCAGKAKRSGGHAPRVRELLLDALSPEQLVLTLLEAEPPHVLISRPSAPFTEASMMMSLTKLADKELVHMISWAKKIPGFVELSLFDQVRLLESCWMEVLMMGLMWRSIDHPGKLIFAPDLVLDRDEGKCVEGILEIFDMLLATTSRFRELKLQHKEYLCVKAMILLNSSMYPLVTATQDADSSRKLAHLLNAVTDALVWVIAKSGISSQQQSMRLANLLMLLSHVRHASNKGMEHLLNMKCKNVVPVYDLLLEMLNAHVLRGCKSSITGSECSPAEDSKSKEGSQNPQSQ

inhibition, inactive:
CC1(C)C=C(c2ccc(O)cc2)CC(C)(C)N1 43%
O=C1CC(c2ccc3c(c2)OCO3)c2ccc3ccccc3c2N1 (stereo not drawn) 19%
CC1(C)Cc2[nH]c(=O)c(C(=O)O)cc2CO1 43%
CC(=O)c1ccc2c(c1)C1C=CCC1C(c1cccc([N+](=O)[O-])c1)N2 (stereo not drawn) 0%
CCOC(=O)COc1cc2oc(=O)c3c(c2cc1CC)CCCC3 23%
N#Cc1c(NCCN)nc(NCc2ccccc2)c2c1CCN(Cc1ccccc1)C2 42%
O=c1oc2cc(O)ccc2c2c1CCC2 8%
CCOC(=O)c1c(N)sc2c1CC(C)(C)NC2(C)C 22%
CC(C)COc1ccc2c(c1)c1c3n2CCNC3CCC1 (stereo not drawn) 9%
COc1ccc(NS(=O)(=O)c2ccc3c(c2)[C@H]2C=CC[C@H]2[C@@H](c2ccc(F)cc2)N3)cc1 20%
COc1ccc(NS(=O)(=O)c2ccc3c(c2)[C@H]2C=CC[C@H]2[C@@H](c2cccc(OC)c2OC)N3)cc1 1%
COc1ccc2[nH]c3c(c2c1)CCNC3=O 17%
CCC1=NN2C(=N)/C(=C\c3ccc(SCc4ccco4)o3)C(=O)N=C2S1 35%
Cn1c(-c2ccc(N)cc2)nc2ccccc21 24%
CC(=O)Oc1ccc(C2Nc3c(C(=O)O)ccc([N+](=O)[O-])c3C3C=CCC32)cc1 (stereo not drawn) 56%
O=c1oc2cc(O)c(Cl)cc2c2c1CCCC2 8%
O=C(O)COc1cc2oc(=O)c3c(c2cc1Cl)CCCC3 11%
Cc1ccc(-c2nn3c(C)nnc3s2)cc1NC(=O)COc1ccc(Cl)cc1 24%
COc1ccc(Oc2ccc3c(c2)c2c4n3CCNC4CCC2)cc1 (stereo not drawn) 7%
Cc1nnc(N/N=C/c2ccc(O)c([N+](=O)[O-])c2)[nH]c1=O 7%
CC(C)C1Nc2ccc(C(=O)O)cc2C2C=CCC21 (stereo not drawn) 35%
COc1cccc(C2NCCc3cc(OC)c(OC)cc32)c1 (stereo not drawn) 15%
CCCCc1cc(=O)oc2c(C)c(O)ccc12 7%
Nc1c(Cl)cc(Cl)cc1C(=O)OCC(=O)NC1CC1 42%
Cc1ccc(-n2nnnc2SCC(=O)Nc2cccc(NC(=O)c3ccco3)c2)cc1C 56%
CCOC(=O)c1ccc2c(c1)C1C=CCC1C(c1cccc([N+](=O)[O-])c1)N2 (stereo not drawn) 6%
CC1(C)CC(=O)C=C(NC2CC(C)(C)NC(C)(C)C2)C1 2%
Cc1ccc2c(c1C)NC(C(=O)O)C1CC=CC21 (stereo not drawn) 3%
CCOC(=O)Cc1cc(-c2ccc(O)cc2)nc2ccc3ccccc3c12 69%
C=C1c2ccc(OC)cc2NC(=O)N1c1ccccc1 15%
O=C(O)c1ccc([N+](=O)[O-])c2c1NC(c1ccccc1)C1CC=CC21 (stereo not drawn) 62%
COc1cccc(-c2cc(C(=O)Nc3cc(C)nn3-c3ccccc3)no2)c1 23%
CC(=O)c1ccc2c(c1)C1C=CCC1C(c1ccncc1)N2 (stereo not drawn) 11%
O=c1oc2c(CN3CCCC3)c(O)ccc2c2c1CCC2 22%
CCCc1c(C(=O)OCC)[nH]c2c1C(=O)CC(c1ccccc1)C2 (stereo not drawn) 39%
CCOc1cc2c(c([N+](=O)[O-])c1)NC(c1ccccc1)C1CC=CC21 (stereo not drawn) 17%
COc1ccc(OC)c(NC(=O)c2cc(-c3ccc(C)cc3O)n[nH]2)c1 19%
Oc1ccc2c(c1)c1c3n2CCNC3CCC1 (stereo not drawn) 25%
